# Only some compounds are listed: those with a hit (about 3.4% of all), similar ones and a draw of the others.
# Mcl1 Noxa PPI – Mcl-1/Noxa interaction inhibition; 220,000 compounds, 1.5% hits; inhibition, % at 21.7 µM; Q07820; TR-FRET Mcl-1/Noxa peptide binding, 2 h; AID 1022;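 active = compounds that cut the protein-peptide binding signal by more than 50% relative to plate controls in a single-dose test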;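 also: His-tagged Mcl-1 with rhodamine Noxa BH3 peptide and terbium anti-His antibody; 0% = Mcl-1 plus Noxa peptide wells and 100% = peptide-only wells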
# Target sequence (Q07820 whole entry, looked up): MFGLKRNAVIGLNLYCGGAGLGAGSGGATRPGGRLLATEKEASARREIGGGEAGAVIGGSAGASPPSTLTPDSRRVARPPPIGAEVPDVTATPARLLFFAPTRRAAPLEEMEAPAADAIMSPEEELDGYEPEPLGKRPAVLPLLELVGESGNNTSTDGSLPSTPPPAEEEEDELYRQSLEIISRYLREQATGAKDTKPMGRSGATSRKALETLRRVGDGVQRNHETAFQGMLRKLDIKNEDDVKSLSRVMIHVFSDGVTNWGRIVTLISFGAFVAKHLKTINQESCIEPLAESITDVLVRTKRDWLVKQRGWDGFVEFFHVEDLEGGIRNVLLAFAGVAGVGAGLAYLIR
# NCF1 inh – blocks human p47phox regulatory protein of NADPH oxidases; P14598; p47phox/p22phox peptide binding, fluorescence polarization, 2 h; inhibition, % at 24.7 µM; 220,000 compounds, 0.53% hits; AID 1274;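 active = inhibition above about 30%, limit read from the data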;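 also: 0% = p47phox with labelled peptide and 100% = labelled peptide alone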
# 14-3-3 Bad inh – disrupts binding of bovine 14-3-3 zeta to phospho-Bad peptide; 220,000 compounds, 0.71% hits; TR-FRET 14-3-3zeta/Dy647-pBad peptide displacement, 1 h; P63103; inhibition, % at 21.7 µM; AID 781;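 active = inhibition above about 70%, limit read from the data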;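 also: 0% = full 14-3-3 plus peptide FRET controls and 100% = background without 14-3-3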
# Target sequence (P63103 whole entry, looked up): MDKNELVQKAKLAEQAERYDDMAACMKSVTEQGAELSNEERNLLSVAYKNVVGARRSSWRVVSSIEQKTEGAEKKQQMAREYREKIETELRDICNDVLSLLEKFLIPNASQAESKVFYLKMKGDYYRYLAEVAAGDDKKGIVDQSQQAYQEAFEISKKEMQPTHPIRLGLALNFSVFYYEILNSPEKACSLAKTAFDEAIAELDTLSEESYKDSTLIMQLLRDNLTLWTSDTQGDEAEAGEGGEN
# Mcl1-Bid inh – Mcl-1/Bid interaction inhibition | Q07820 | TR-FRET Mcl-1/Bid-Dy647 peptide binding, 1536-well | inhibition, % at 21.7 µM | 220,000 compounds, 0.97% hits;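 active = compounds that cut the binding signal by more than half at the single screening dose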;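 also: His-tagged Mcl-1 with europium anti-His antibody binding Bid BH3 peptide; 0% = Mcl-1 plus peptide wells and 100% = peptide-only wells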
# m-calpain inh – blocks pig calpain II enzyme activity. inhibition, % at 16 µM. purified calpain II, fluorogenic peptide substrate, 30 min. AID 1236. 220,000 compounds, 0.37% hits;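 active = inhibition above about 50%, limit read from the data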
# Bim-Mcl-1 – inhibitors of Bim-Mcl-1 interaction, human; Bead-based flow cytometry, Bim peptide-Mcl-1 binding; inhibition, % at 10 µM; 190,000 compounds, 0.1% hits; in the data active = inhibition above about 40%;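 also: 0% = no compound tracer wells and 100% = peptide blocker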
# * = called active by the depositor; x = not tested or not shown; + = active, no number; [ ] = another dose, or the depositor's remark.
SMILES,Mcl1 Noxa PPI,NCF1 inh,14-3-3 Bad inh,Mcl1-Bid inh,m-calpain inh,Bim-Mcl-1
CCOCCCNC1=C(Cl)C(=O)c2ccccc2C1=O,64*,7,6,-17,25,x
CCc1nnc2n1N=C(c1cccc([N+](=O)[O-])c1)CS2,16,-5,6,13,21,x
CN(C)c1ccc(/C=N/NC(=O)c2nnn(-c3nonc3N)c2COc2ccc(F)cc2)cc1,59*,-8,8,-40,-7,x
COc1ccccc1N(C)S(=O)(=O)c1ccc(C(=O)OCC(=O)N2CCCCCC2)cc1,-6,-2,-2,-3,1,-1
CCCC(C(=O)OCC)P(=O)(c1ccccc1)c1ccccc1 (stereo unspecified),-10,-7,84*,-20,18,0
CCN(c1ccc(N=Cc2c(O)n(Cc3ccc(OC)cc3)c(=O)c3ccccc23)cc1)C(C)C,59*,-157,-19,-18,-43,x
CCCCNc1n[n+](C)c(-c2cccc(C)c2)s1,6,-4,-8,-102,-5,x
CC(C)NC(=O)COC(=O)c1ccccc1C(=O)c1ccccc1,-18,-4,0,-8,3,-1
N/C(=N\OCc1ccc([N+](=O)[O-])cc1)c1ccncc1,13,-4,6,7,18,-2
O=C(O)c1ccc(N=Nc2c(O)[nH]c3cc(Cl)ccc23)cc1,62*,-32,1,-58,5,x
O=C(CSc1nc(-c2ccccc2)cs1)NC(=O)NCc1ccco1,5,-16,14,5,7,-5
COCc1nnc(NC(=O)CSCc2ccccc2)s1,6,-12,5,-7,5,0
COc1ccc(Nc2nnc(SCc3cc([N+](=O)[O-])cc4c3OCOC4)s2)cc1,11,-11,7,-20,-9,-1
O=C(Oc1ccc(NC2=C(Cl)C(=O)c3ccccc3C2=O)cc1)c1ccc([N+](=O)[O-])cc1,92*,24,25,70*,-20,-2
CC(CCc1ccccc1)NCc1ccncc1 (stereo unspecified),34,-9,90*,-6,10,0
CCC(=O)NNc1nc2c(Cl)cccc2s1,-8,1,-2,-25,-8,-5
CCc1cc2c(NCc3ccco3)ncnc2s1,31,-15,87*,16,20,0
CC1=NOC(=O)/C1=C\c1ccc(-c2ccc(Br)cc2)o1,66*,44*,26,40,-29,-3
CCOC(=O)C(=O)N1CCC(C(=O)OCC)CC1,7,-6,-4,-10,-16,x
O=[N+]([O-])c1cc(/C=N/Nc2nc3ccccc3[nH]2)c(O)cc1O,75*,-23,1,-131,2,0
CCOC(=O)CN(C(=O)CSc1nnc2c(n1)[nH]c1ccccc12)c1ccccc1,10,-12,-7,-4,16,0
COc1ccc(-n2c(Cc3cc(=O)[nH]c(=O)[nH]3)nnc2SCC(=O)Nc2ccccc2)cc1,5,47*,2,-23,-7,-2
CC(=O)NC1(C(F)(F)F)C(=O)Nc2c1c(=O)[nH]c(=O)n2Cc1ccco1 (stereo unspecified),-6,-11,29,-9,-8,-1
CC(Nc1ccc(N2CCOCC2)cc1)C(=O)N1c2ccccc2CC1C (stereo unspecified),18,1,84*,-53,-12,x
O=c1c2ccccc2nc(/C=C/c2cccnc2)n1CCc1ccccc1,22,-4,68,95*,-14,x
SMILES,Mcl1 Noxa PPI,NCF1 inh,14-3-3 Bad inh,Mcl1-Bid inh,m-calpain inh,Bim-Mcl-1
O=S(=O)(Cc1ccccc1)NCC1CCCN(Cc2ccc3nonc3c2)C1 (stereo unspecified),-4,-5,-3,-28,0,-10
O=C1/C(=C\c2ccco2)NC(=S)N1c1ccccc1,58*,-18,1,-31,-52,3
Cc1c(C(=O)NCc2cccnc2)sc2nc(-c3ccc(F)cc3)cn12,3,-2,12,-26,78*,-6
Cc1noc(NS(=O)(=O)c2ccc(N3Cc4ccccc4C3=O)cc2)c1C,14,1,+[fluorescence artefact?],-29,11,-1
Cc1ccc(CNC(=O)CCS(=O)(=O)c2ccc(Br)cc2)cc1,5,-7,96*,-90,-70,-1
CCCOC(=O)C1[C@H]2C(=O)N(CCCOC)C[C@]23C=C[C@H]1O3 (stereo partly specified),59*,-13,-5,-8,8,-2
COc1ccc(N2C(C)=CS/C2=C(/C#N)c2nnc(N3CCOCC3)n2-c2ccccc2)cc1,25,1,84*,16,30,-2
CN(C)S(=O)(=O)c1cccc(-c2nn(-c3ccccc3)cc2/C=C2\SC(=S)NC2=O)c1,108*,-100,-4,88*,21,35
COCCNc1nc2nonc2nc1N(C)Cc1cccc2cnccc12,-4,-2,-15,-2,-19,-1
COc1ccc(C(=O)Nc2ccc(S(=O)(=O)NC(C)(C)C)cc2)cc1[N+](=O)[O-],6,-15,-3,-1,54*,0
CCN(CC)c1ccc(N=Cc2c(C)[nH]c3ccccc23)cc1,61*,-6,-6,-102,2,-4
N#Cc1cnn(-c2cccc(Cl)c2)c1N,-7,-3,-17,-7,-17,2
CCN1/C(=C\C=C2\C(=O)N(c3ccccc3)C(=S)N2C)Sc2ccccc21,60*,23,95*,78*,46,-5
CC(=O)N1CCN(C(=O)CSc2nc3c(cnn3-c3ccccc3)c(=O)[nH]2)CC1,19,-14,5,-46,-11,0
CC1(c2ccc(Cl)cc2Cl)OCC(Cn2ccnc2)O1 (stereo unspecified),23,-12,41,80*,23,1
Cn1nnnc1SCC(=O)Nc1cccc(S(=O)(=O)N2CCCC2)c1,-68,4,-6,-22,-25,0
C/C(=N/NC(=O)c1ccc2c(c1)OCO2)c1ccc(NC(=O)C(F)(F)F)cc1,-58,34*,86*,31,14,0
COC(=O)Cc1ccc(NC(=S)Nc2ccc(N3CCOCC3)cc2)cc1,3,10,-12,-39,16,-4
CC(C)C(=O)NC(=S)N(Cc1ccccc1)Cc1ccccc1,25,3,3,2,29,-3
COC(=O)C(CC(C)C)NC(=O)c1cccs1 (stereo unspecified),16,-1,9,5,30,0
CCC(CC)NC(=O)COC(=O)c1cc(Br)ccc1Cl,0,-9,-2,97*,14,3
COc1cc(/C=N/n2cc(-c3ccccc3)[nH]c2=S)cc(OC)c1O,41,-26,1,-17,-19,x
O=C(/C=C/c1ccccc1Cl)Nc1ccc(Cl)cn1,11,1,-2,-38,9,3

# High-throughput results: PubChem BioAssay, several laboratories
